Test results: PubChem BioAssay (EPA / NIEHS)
Records with an inconclusive call do not appear. Active and inactive are the calls of the source. How the source made its calls, unless noted: active means hit-call score of the fitted dose curve at least 0.9, where 1 is the maximum; inconclusive means response in the unintended direction; inactive means score below 0.9.

Legend:
[1] = ATG_TAL_CIS: Attagene CIS-FACTORIAL HepG2 Assay for human TAL Basal Promoter (AID 2282966; active means hit-call score of the fitted dose curve at least 0.9, where 1 is the maximum; inactive means score below 0.9;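 further: background control endpoint measuring basal TAL promoter reporter mRNA not a specific factor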); details: HepG2 Attagene cis-factorial TAL promoter reporter; actives raise or lower the signal
Procedure, shortened: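 HepG2, transient MRTU transfection, 24 h compound exposure; RNA → oligo(dT) RT → PCR → 6-FAM primer extension → HpaI digest → CE fluorescence. Bidirectional curve fit vs DMSO. Background-control readout.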

[2] = ATG_TGFb_CIS: Attagene CIS-FACTORIAL HepG2 Assay for human Transforming Growth Factor (TGF) (AID 2282967; active means hit-call score of the fitted dose curve at least 0.9, where 1 is the maximum; inactive means score below 0.9); details: HepG2 Attagene CIS TGFb reporter, mRNA transcription; actives raise or lower the signal
Procedure, shortened: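 Multiplexed cis-reporter HepG2 system, 24 h treatment; mRNA induction read by fluorescence after RT-PCR and CE; DMSO negative control, bidirectional curve fitting.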

[3] = ATG_VDRE_CIS: Attagene CIS-FACTORIAL HepG2 Assay for human Vitamin D Receptor Element (VDRE) (AID 2282968; active means hit-call score of the fitted dose curve at least 0.9, where 1 is the maximum; inactive means score below 0.9); details: HepG2 VDRE cis-reporter transcription, actives raise or lower the signal
Procedure, shortened: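 Transient MRTU transfection of HepG2, 24 h compound exposure. Readout: reporter transcripts via RT-PCR and capillary electrophoresis, fluorescence. Bidirectional fit vs DMSO.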

[4] = target: Estrogen receptor (Homo sapiens) (UniProt P03372); experiment: ATG_ERa_TRANS: Attagene TRANS-FACTORIAL HepG2 Assay for human Estrogen Receptor alpha (ERa) (AID 2282970); details: HepG2 Attagene TRANS ERa GAL4 reporter, mRNA
Sequence of Estrogen receptor (Homo sapiens) (P03372 whole entry, looked up, the tested form may be a part): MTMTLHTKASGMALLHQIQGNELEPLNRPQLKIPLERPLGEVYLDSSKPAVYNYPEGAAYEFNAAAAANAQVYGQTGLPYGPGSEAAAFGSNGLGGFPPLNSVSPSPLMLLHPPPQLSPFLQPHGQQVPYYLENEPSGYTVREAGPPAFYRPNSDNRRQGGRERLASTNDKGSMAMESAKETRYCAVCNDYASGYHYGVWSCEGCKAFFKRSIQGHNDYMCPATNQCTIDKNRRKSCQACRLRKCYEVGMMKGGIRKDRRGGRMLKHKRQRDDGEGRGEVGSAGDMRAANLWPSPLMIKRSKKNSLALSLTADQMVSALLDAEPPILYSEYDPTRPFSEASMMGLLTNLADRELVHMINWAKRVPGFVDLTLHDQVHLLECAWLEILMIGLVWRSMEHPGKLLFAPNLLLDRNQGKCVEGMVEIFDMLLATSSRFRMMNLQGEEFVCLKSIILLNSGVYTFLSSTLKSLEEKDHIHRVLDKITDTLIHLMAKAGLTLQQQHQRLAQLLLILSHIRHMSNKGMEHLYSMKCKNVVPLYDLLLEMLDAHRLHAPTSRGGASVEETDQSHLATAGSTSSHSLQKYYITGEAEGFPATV
Procedure, shortened: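 Reporter mRNA induction after 24 hours, detected by fluorescent RT-PCR and capillary electrophoresis, gives the read-out. Cells are HepG2 transiently transfected with GAL4-UAS reporter transcription units responding to chimeric NR-Gal4. Activity is taken as gain of signal over DMSO baseline.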

[5] = target: Steroid hormone receptor ERR1 (Homo sapiens) (UniProt P11474); experiment: ATG_ERRa_TRANS: Attagene TRANS-FACTORIAL HepG2 Assay for human Estrogen-Related Receptor alpha (ERRa) (AID 2282971); details: HepG2 Attagene TRANS reporter, ERRa transactivation
Sequence of Steroid hormone receptor ERR1 (Homo sapiens) (P11474 whole entry, looked up, the tested form may be a part): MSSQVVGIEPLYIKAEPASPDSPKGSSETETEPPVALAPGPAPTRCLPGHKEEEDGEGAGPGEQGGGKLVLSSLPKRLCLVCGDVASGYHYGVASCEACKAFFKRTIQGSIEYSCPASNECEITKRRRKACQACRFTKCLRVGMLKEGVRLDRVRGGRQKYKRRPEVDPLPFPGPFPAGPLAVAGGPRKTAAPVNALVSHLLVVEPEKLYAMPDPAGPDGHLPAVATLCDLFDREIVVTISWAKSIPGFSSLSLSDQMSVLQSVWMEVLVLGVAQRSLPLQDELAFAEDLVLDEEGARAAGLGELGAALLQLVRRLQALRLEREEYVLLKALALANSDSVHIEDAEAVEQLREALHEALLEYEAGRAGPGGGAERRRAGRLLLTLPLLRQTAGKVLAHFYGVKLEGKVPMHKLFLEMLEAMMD
Procedure, shortened: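 Transfected HepG2, 24 h dosing, ERRa-Gal4 chimera driving GAL4-UAS reporter. Readout: reporter mRNA via RT-PCR plus capillary electrophoresis (fluorescence). Positive direction vs DMSO control.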

[6] = target: X-box-binding protein 1 (Homo sapiens) (UniProt P17861); experiment: ATG_Xbp1_CIS: Attagene CIS-FACTORIAL HepG2 Assay for human X-box Binding Protein 1 (XBP1) (AID 2282972; active means hit-call score of the fitted dose curve at least 0.9, where 1 is the maximum; inactive means score below 0.9); details: HepG2 XBP1 cis-element reporter, Attagene multiplex; actives raise or lower the signal
Sequence of X-box-binding protein 1 (Homo sapiens) (P17861 whole entry, looked up): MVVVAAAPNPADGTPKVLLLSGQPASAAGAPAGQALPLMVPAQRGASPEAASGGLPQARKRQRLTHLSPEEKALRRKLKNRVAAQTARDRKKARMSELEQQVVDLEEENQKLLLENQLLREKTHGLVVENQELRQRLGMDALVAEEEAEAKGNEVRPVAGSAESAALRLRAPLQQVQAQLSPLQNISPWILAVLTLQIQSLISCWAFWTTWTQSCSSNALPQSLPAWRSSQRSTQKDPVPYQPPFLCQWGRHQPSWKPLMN
Procedure, shortened: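 Multiplexed cis-reporter readout in transfected HepG2 liver cells. Exposure lasted 24 hours. Activity in either direction was fitted against DMSO as negative control and baseline.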

[7] = ATG_M_19_TRANS: Attagene TRANS-FACTORIAL HepG2 Assay for M19 Transcription Factor (Internal Marker) (AID 2282974); details: HepG2 Attagene TRANS-FACTORIAL M19 internal marker reporter
Procedure, shortened: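 Gain-of-signal in reporter mRNA, relative to DMSO, was scored from capillary electrophoresis fluorescence. HepG2 cells carried transiently transfected multiple reporter transcription units and were incubated with test chemicals for 24 h.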

[8] = ATG_GAL4_TRANS: Attagene TRANS-FACTORIAL HepG2 Assay for GAL4 (Internal Marker) (AID 2282976); details: HepG2 Attagene TRANS GAL4 internal marker reporter
Procedure, shortened: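 RT-PCR/capillary electrophoresis readout of reporter mRNA. HepG2, transient MRTU transfection (GAL4-UAS reporters), 24 h compound exposure. Background-control endpoint, positive direction vs DMSO baseline.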

[9] = target: Oxysterols receptor LXR-alpha (Homo sapiens) (UniProt Q13133); experiment: ATG_LXRa_TRANS: Attagene TRANS-FACTORIAL HepG2 Assay for human Liver X Receptor alpha (LXRa) (AID 2282980); details: HepG2 Attagene TRANS reporter, LXRa transactivation
Sequence of Oxysterols receptor LXR-alpha (Homo sapiens) (Q13133 whole entry, looked up, the tested form may be a part): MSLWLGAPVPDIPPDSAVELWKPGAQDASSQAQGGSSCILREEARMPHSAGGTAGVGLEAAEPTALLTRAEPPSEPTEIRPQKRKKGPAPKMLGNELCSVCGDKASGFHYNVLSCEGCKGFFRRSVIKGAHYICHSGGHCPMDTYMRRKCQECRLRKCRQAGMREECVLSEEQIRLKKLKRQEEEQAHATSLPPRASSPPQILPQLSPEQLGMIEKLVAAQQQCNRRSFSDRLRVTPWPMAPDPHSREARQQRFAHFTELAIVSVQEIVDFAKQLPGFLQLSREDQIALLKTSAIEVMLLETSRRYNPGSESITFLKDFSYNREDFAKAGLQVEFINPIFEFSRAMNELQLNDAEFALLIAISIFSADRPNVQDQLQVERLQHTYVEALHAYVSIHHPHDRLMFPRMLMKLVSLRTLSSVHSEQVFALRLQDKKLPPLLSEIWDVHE
Procedure, shortened: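 Read-out: reporter transcript levels by RT-PCR plus capillary electrophoresis, fluorescence intensity. Transiently transfected HepG2, exogenous NR-GAL4 chimera, GAL4-UAS reporters; 24 h compound exposure. Activity = increase over DMSO negative control.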

[10] = target: Transcriptional activator Myb (Homo sapiens) (UniProt P10242); experiment: ATG_Myb_CIS: Attagene CIS-FACTORIAL HepG2 Assay for human Myeloblastosis (Myb) Proto-Oncogene Transcription Factor (AID 2282986; active means hit-call score of the fitted dose curve at least 0.9, where 1 is the maximum; inactive means score below 0.9); details: HepG2 Attagene CIS-FACTORIAL Myb reporter transcription; actives raise or lower the signal
Sequence of Transcriptional activator Myb (Homo sapiens) (P10242 whole entry, looked up): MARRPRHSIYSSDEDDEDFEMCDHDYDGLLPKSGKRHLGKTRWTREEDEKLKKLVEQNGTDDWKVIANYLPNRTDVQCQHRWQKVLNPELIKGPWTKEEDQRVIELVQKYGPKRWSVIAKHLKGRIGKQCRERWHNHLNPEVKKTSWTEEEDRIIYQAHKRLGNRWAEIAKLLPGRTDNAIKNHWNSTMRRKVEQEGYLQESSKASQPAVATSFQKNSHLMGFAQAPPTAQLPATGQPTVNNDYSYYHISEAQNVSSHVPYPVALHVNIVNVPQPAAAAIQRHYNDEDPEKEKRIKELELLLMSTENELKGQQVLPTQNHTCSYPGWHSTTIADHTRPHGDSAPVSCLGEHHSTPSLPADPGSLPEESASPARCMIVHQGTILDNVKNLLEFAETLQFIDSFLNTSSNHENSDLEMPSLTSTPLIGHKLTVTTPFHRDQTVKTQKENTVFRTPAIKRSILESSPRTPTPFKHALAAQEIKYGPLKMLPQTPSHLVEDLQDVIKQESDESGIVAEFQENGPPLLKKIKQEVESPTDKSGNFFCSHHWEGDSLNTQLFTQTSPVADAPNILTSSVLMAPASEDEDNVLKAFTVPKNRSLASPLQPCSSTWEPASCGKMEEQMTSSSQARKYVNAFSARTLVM
Procedure, shortened: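 Multiplexed cis-reporter system in HepG2: transient transfection, 24 h treatment, mRNA readout by RT-PCR and capillary electrophoresis. Both increases and decreases are scored versus DMSO negative control.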

[11] = target: Nuclear respiratory factor 1 (Homo sapiens) (UniProt Q16656); experiment: ATG_NRF1_CIS: Attagene CIS-FACTORIAL HepG2 Assay for human Nuclear Respiratory Factor 1 (NRF1) Orphan Gene (AID 2282987; active means hit-call score of the fitted dose curve at least 0.9, where 1 is the maximum; inactive means score below 0.9); details: HepG2 NRF1 cis-element reporter, Attagene multiplex; actives raise or lower the signal
Procedure, shortened: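 Endogenous factor activity was captured via cis-element-driven reporter transcripts in HepG2 cells. Following 24 h chemical treatment, transcripts were quantified by RT-PCR and capillary electrophoresis.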

[12] = target: Estrogen-related receptor gamma (Homo sapiens) (UniProt P62508); experiment: ATG_ERRg_TRANS: Attagene TRANS-FACTORIAL HepG2 Assay for human Estrogen-Related Receptor gamma (ERRg) (AID 2282977); details: HepG2 Attagene TRANS reporter, ERRg transactivation;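 further: hits increase reporter signal over DMSO so potencies reflect activators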
Sequence of Estrogen-related receptor gamma (Homo sapiens) (P62508 whole entry, looked up, the tested form may be a part): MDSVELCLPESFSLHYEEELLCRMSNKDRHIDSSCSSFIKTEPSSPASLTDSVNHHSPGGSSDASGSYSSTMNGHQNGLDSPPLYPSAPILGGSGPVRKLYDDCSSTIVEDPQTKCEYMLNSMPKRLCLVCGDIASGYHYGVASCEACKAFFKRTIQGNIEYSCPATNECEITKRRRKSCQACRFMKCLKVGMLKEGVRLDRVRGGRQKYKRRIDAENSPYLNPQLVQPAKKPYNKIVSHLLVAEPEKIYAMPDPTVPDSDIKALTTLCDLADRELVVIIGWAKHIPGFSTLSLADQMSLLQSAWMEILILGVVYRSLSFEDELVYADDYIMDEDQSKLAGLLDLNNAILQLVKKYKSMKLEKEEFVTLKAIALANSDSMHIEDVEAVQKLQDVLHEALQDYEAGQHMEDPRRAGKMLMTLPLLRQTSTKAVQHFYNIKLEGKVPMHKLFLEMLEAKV
Procedure, shortened: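 Readout: fluorescent reporter-mRNA fragments resolved by capillary electrophoresis after RT-PCR and HpaI cut. Cells: transiently transfected HepG2 carrying GAL4-UAS reporters driven by exogenous NR-Gal4 chimeras, dosed 24 h. Activity fitted upward relative to DMSO baseline.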

[13] = target: Hepatocyte nuclear factor 4-alpha (Homo sapiens) (UniProt P41235); experiment: ATG_HNF4a_TRANS: Attagene TRANS-FACTORIAL HepG2 Assay for human Hepatocyte Nuclear Factor 4 alpha (HNF4a) (AID 2282982); details: HepG2 HNF4a transactivation reporter, mRNA readout
Sequence of Hepatocyte nuclear factor 4-alpha (Homo sapiens) (P41235 whole entry, looked up): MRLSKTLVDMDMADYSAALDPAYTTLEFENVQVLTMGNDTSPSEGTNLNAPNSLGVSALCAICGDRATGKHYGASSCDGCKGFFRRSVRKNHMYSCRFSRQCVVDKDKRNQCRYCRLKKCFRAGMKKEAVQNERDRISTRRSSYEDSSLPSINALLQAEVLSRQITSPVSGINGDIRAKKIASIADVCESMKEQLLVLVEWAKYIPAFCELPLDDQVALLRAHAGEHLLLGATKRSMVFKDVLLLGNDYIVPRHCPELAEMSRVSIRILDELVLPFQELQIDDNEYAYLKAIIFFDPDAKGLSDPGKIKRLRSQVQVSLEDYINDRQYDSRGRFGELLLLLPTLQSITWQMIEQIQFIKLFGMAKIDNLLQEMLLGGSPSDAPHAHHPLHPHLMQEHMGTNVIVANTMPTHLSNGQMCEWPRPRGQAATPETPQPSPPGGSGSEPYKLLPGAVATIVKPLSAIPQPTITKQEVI
Procedure, shortened: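 Transient MRTU transfection of HepG2, 24 h dosing. Readout: reporter mRNA via RT-PCR + capillary electrophoresis, fluorescence; activity fit upward relative to DMSO control.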

[14] = ATG_M_06_TRANS: Attagene TRANS-FACTORIAL HepG2 Assay for M06 Transcription Factor (Internal Marker) (AID 2282983); details: HepG2 Attagene TRANS M06 internal marker reporter
Procedure, shortened: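 Read-out: fluorescent reporter cDNA fragments resolved by capillary electrophoresis after RT-PCR and HpaI cut. Source cells were HepG2 carrying transfected multi-reporter GAL4 constructs, dosed 24 h. Increase over DMSO control analysed.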

[15] = ATG_M_32_TRANS: Attagene TRANS-FACTORIAL HepG2 Assay for M32 Transcription Factor (Internal Marker) (AID 2282984); details: HepG2 Attagene TRANS M32 internal marker reporter;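 further: transcript level of a background control reporter unit measured by RT-PCR and capillary electrophoresis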
Procedure, shortened: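 Read-out: fluorescent reporter cDNA fragments resolved by capillary electrophoresis after RT-PCR of total RNA. Transfected HepG2 cells were exposed to chemical for 24 h. Activity scored in the positive direction relative to DMSO.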

[16] = target: Nuclear receptor subfamily 4 group A member 2 (Homo sapiens) (UniProt P43354); experiment: ATG_NURR1_TRANS: Attagene TRANS-FACTORIAL HepG2 Assay for human Nuclear Receptor Related Protein 1 (NURR1) (AID 2282985); details: HepG2 Attagene TRANS reporter, mRNA readout
Procedure, shortened: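 Read-out: reporter mRNA induction by RT-PCR plus capillary electrophoresis with fluorescence detection, after 24 h dosing of transfected HepG2 cells. Exogenous NR-Gal4 chimera activity drives GAL4-UAS reporter; activity fitted upward versus DMSO.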

[17] = target: Glucocorticoid receptor (Homo sapiens) (UniProt P04150); experiment: ATG_GR_TRANS: Attagene TRANS-FACTORIAL HepG2 Assay for human Glucocorticoid Receptor (GR) (AID 2282978); details: HepG2 Attagene TRANS GR reporter, mRNA transcription;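 further: activators score as hits since higher reporter transcript over DMSO is fitted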
Sequence of Glucocorticoid receptor (Homo sapiens) (P04150 whole entry, looked up, the tested form may be a part): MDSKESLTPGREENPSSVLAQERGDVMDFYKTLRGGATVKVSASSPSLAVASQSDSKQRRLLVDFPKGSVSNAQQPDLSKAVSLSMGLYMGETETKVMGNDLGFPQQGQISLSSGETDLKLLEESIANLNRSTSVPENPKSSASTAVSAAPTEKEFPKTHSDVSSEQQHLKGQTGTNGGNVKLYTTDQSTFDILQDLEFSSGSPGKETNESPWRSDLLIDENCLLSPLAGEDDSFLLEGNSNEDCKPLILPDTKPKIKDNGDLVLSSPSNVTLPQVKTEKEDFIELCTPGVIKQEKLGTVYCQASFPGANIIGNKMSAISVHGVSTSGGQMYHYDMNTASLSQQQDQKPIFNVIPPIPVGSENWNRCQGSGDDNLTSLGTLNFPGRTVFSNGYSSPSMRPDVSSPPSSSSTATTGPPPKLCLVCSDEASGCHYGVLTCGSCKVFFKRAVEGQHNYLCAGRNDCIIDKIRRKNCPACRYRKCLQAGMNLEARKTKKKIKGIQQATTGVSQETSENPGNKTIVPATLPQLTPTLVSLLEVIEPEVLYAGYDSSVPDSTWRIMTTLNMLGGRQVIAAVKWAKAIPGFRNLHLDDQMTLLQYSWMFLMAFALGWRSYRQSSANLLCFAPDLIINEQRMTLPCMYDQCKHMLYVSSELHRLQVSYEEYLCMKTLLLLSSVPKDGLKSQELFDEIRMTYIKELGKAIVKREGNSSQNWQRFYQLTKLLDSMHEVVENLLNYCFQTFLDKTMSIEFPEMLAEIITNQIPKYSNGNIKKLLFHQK
Procedure, shortened: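 HepG2 transient transfection, multiple reporter units, GAL4-UAS under NR-GAL4 chimera control. 24 h treatment. Reporter mRNA by RT-PCR/CE fluorescence, DMSO as negative control.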

[18] = target: Oxysterols receptor LXR-beta (Homo sapiens) (UniProt P55055); experiment: ATG_LXRb_TRANS: Attagene TRANS-FACTORIAL HepG2 Assay for human Liver X Receptor beta (LXRb) (AID 2282981); details: HepG2 Attagene TRANS GAL4-LXRb reporter, mRNA
Sequence of Oxysterols receptor LXR-beta (Homo sapiens) (P55055 whole entry, looked up, the tested form may be a part): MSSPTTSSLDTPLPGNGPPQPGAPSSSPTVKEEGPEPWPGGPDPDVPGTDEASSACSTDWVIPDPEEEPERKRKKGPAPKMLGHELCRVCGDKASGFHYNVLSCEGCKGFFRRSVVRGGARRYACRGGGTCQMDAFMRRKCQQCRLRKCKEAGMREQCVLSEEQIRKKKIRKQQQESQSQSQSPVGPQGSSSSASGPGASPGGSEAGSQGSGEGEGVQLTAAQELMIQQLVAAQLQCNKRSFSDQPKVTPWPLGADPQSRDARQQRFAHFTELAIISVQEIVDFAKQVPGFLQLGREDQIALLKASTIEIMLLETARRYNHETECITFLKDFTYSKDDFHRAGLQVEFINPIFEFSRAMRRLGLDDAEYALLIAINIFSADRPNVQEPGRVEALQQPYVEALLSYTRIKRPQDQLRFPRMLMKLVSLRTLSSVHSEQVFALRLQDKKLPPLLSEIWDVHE
Procedure, shortened: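 Readout: fluorescent reporter mRNA fragments resolved by capillary electrophoresis after RT-PCR. System: transiently transfected human HepG2, exogenous LXRb-Gal4 chimera driving GAL4-UAS reporter, 24 h dosing. Activity fitted upward against DMSO baseline.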

[19] = target: Bile acid receptor (Homo sapiens) (UniProt Q96RI1); experiment: ATG_FXR_TRANS: Attagene TRANS-FACTORIAL HepG2 Assay for Farnesoid X Receptor (FXR) (AID 2282979); details: HepG2 Attagene TRANS FXR-GAL4 reporter transcription;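 further: hits raise reporter mRNA above DMSO so AC50 marks FXR activation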
Procedure, shortened: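 Read-out: fluorescent reporter transcripts quantified by capillary electrophoresis after RT-PCR of total RNA. Source cells were HepG2 transiently carrying chimeric NR-GAL4 plus GAL4-UAS reporter units, dosed 24 h. Activity fitted upward relative to DMSO baseline.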

Measured: AC50

CC/C=C\CCOC(=O)CCCCC
inactive: [1] | [2] | [3] | [4] | [5] | [6] | [7] | [8] | [9] | [10] | [11]

CC(CC=O)CCCC(C)(C)O (stereo not drawn)
inactive: [1] | [2] | [3] | [4] | [6] | [7] | [8] | [12] | [13] | [14] | [15] | [16] | [10]

N[C@H]1C(O)O[C@H](CO)[C@H](O)[C@@H]1O (stereo partly drawn)
inactive: [1] | [2] | [3] | [4] | [6] | [7] | [8] | [12] | [14] | [10] | [11]

CCCCCCCCC(=O)OCC
inactive: [1] | [2] | [3] | [4] | [6] | [7] | [8] | [12] | [13] | [15] | [10] | [11]

CC(CC=O)c1ccccc1 (stereo not drawn)
active: [3] 7.03 µM
inactive: [1] | [2] | [4] | [6] | [7] | [8] | [14] | [16] | [11]

CC(C)c1ccc(C#N)cc1
inactive: [1] | [2] | [3] | [4] | [5] | [6] | [7] | [8] | [17] | [10] | [11]

Cc1ccc([N+](=O)[O-])cc1S(=O)(=O)O
active: [10] 191 µM
inactive: [1] | [2] | [3] | [4] | [6] | [7] | [17] | [9] | [13] | [11]

Cc1cc(=O)n(-c2ccccc2)n1C
inactive: [1] | [2] | [3] | [4] | [5] | [6] | [7] | [14] | [15] | [16] | [10] | [11]

COC(=O)c1c(C)cc(O)c(C)c1O
active: [4] 38.7 µM
inactive: [1] | [2] | [3] | [6] | [7] | [8] | [18] | [14] | [15] | [10] | [11]

CCCNC(=O)NS(=O)(=O)c1ccc(Cl)cc1
inactive: [1] | [2] | [3] | [4] | [6] | [7] | [8] | [9] | [14] | [15] | [10] | [11]

O=C(O)C(c1ccc(Cl)cc1)c1ccc(Cl)cc1
active: [4] 7.33 µM
inactive: [1] | [2] | [3] | [6] | [7] | [8] | [9] | [13] | [10] | [11]

CC(C)CCCCCOC(=O)CCS
inactive: [1] | [2] | [3] | [4] | [6] | [7] | [17] | [18] | [13] | [15] | [10] | [11]

CCC(CO)CO
inactive: [1] | [2] | [3] | [4] | [6] | [7] | [8] | [17] | [18] | [13] | [15] | [16] | [10] | [11]

CCCCNc1ccc(NCCCC)c2c1C(=O)c1ccccc1C2=O
inactive: [1] | [2] | [3] | [4] | [6] | [7] | [17] | [19] | [9] | [13] | [14] | [15] | [16] | [10] | [11]

OCCc1ccncc1
inactive: [1] | [2] | [3] | [4] | [5] | [6] | [8] | [14] | [10] | [11]

OCCN(CCO)c1ccccc1
inactive: [1] | [2] | [3] | [4] | [6] | [7] | [8] | [18] | [14] | [16] | [10]

C=C(C)C(=O)OCC(C)C
inactive: [1] | [2] | [3] | [4] | [6] | [7] | [8] | [19] | [13] | [16] | [10] | [11]

CC[C@H]1OC(=O)[C@H](C)[C@@H](O[C@H]2C[C@@](C)(OC)[C@@H](O)[C@H](C)O2)[C@H](C)[C@@H](O[C@@H]2O[C@H](C)C[C@H](N(C)C)[C@H]2O)[C@](C)(O)C[C@@H](C)C(=NOCOCCOC)[C@H](C)[C@@H](O)[C@]1(C)O
inactive: [1] | [2] | [3] | [4] | [6] | [7] | [8] | [19] | [18] | [13] | [16] | [10] | [11]
